Results: PubChem BioAssay (NCATS)
Inconclusive results are not listed. Unmarked numbers belong to inactive results. Activity calls are given as the source filed them. The call rests on the fitted dose curve; in most records, active means well fitted inhibition curve with a large enough effect; inconclusive means small, poorly fitted or top-dose-only effect; inactive means no such curve, though single readings can be large or run the other way.

assay: qHTS to identify inhibitors of the type 1 interferon - major histocompatibility complex class I in skeletal muscle: primary screen against the NCATS Mechanism Interrogation Plate v5.0 (MIPE) Libary (AID 1347411); details: iHSKM cells + IFN-b, HiBiT-tagged MHC-I luminescence, 24 h; series mostly up to 45.8 µM; activity change, negative = inhibition: at the top concentration; further: nearly all actives have a fitted effect of over 65% in size;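 on activity change, negative = inhibition: plate controls were vehicle for no effect and reference inhibitor for full effect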
Method in brief: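 HLA-B HiBit myoblasts, dexamethasone-free medium + 4 ng/ml IFN-b, 24 h compound, 11-pt 1:3 from 46 uM final. Readout: Nano-Glo HiBiT lytic luminescence after 10 min lysis, RT.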
Potency means the concentration at half of the fitted maximal effect.

Row | SMILES | activity change, negative = inhibition | Potency
1 | COC1CCC(C(=O)c2ccc3nc4c(cc3c2)CCCO4)CC1 (configuration not stated) | -0.171% | 
2 | COc1cc2ncn(-c3cc(OCc4ccccc4S(C)(=O)=O)c(C#N)s3)c2cc1OC | -14.8% | 
3 | O=C(CC12CC3CC(CC(C3)C1)C2)Nc1cccc2nc(NCCNCCO)ccc12 | -10.4% | 
4 | Nc1[nH]nc2nnc(-c3c(-c4ccccc4)nn4ccccc34)cc12 | -17.8% | 
5 | O=c1[nH]nc(OCCCc2ccc(Cl)cc2)c(NCc2cccnc2)c1Br | -41.3% | 
6 | CCNC(=O)c1noc(-c2cc(C(C)C)c(O)cc2O)c1-c1ccc(CN2CCOCC2)cc1 |  | 0.0415 µM (active)
7 | Cc1cc(NC(=O)Nc2ccc(N(C)C)cc2)c2cc(F)cc(F)c2n1 | -24.1% [at 15.5 µM] | 
8 | OC1CCC(Nc2ncc3nc(Nc4c(F)cc(F)cc4F)n([C@@H]4CCOC4)c3n2)CC1 (some centres not stated) | -11% | 
9 | Cc1ccccc1-n1c(Cn2nc(-c3cccc(O)c3)c3c(N)ncnc32)nc2cccc(C)c2c1=O |  | 20.8 µM (active)
10 | N#Cc1ccc(Oc2ccc3c(c2)COB3O)cc1 | -29.9% | 
11 | CN[C@@H](C)[C@H]1[C@H](O)C[C@@]2(C)[C@@H]3CC[C@H]4C(C)(C)[C@@H](NC)CC[C@@]45C[C@@]35CC[C@]12C | 36.7% [at 8.44 µM] | 
12 | Cc1cc(OCCCS(C)(=O)=O)cc(C)c1-c1cccc(COc2ccc3c(c2)OC[C@H]3CC(=O)O)c1 | -0.397% | 
13 | COc1cc(F)c(C(C)C)cc1-c1ccc(C(F)(F)F)cc1CN1C(=O)O[C@H](c2cc(C(F)(F)F)cc(C(F)(F)F)c2)[C@@H]1C | 11.5% | 
14 | COc1nccc(-c2c(-c3ccc(F)cc3)ncn2C2CCC(O)CC2)n1 (configuration not stated) | -14.3% | 
15 | Cc1c(C(=O)Nc2ccc(N3C[C@@H](C)O[C@@H](C)C3)nc2)cccc1-c1ccc(OC(F)(F)F)cc1 | -7.77% | 
16 | CC(C)(CO)[C@@H](O)C(=O)NCCC(=O)O | -4.35% | 

Row | SMILES | activity change, negative = inhibition | Potency
17 | CCn1c(-c2nonc2N)nc2cncc(CNC3CCNCC3)c21 | -13.7% | 
18 | CN1CCN(c2cccc(Nc3nc4c(-c5ccc(S(C)(=O)=O)cc5)cccn4n3)c2)CC1 |  | 5.23 µM (active)
19 | C[C@@H](N)c1ccc(C(=O)Nc2ccnc3[nH]ccc23)cc1 |  | 16.5 µM (active)
20 | CC(C)(F)C[C@H](N[C@@H](c1ccc(-c2ccc(S(C)(=O)=O)cc2)cc1)C(F)(F)F)C(=O)NC1(C#N)CC1 | 4.21% | 
21 | CCCCC(F)(F)[C@@]1(O)CC[C@H]2[C@H](CC(=O)[C@@H]2CCCCCCC(=O)O)O1 | -1.06% | 
22 | Cc1ccc(S(=O)(=O)Nc2nc3ccccc3nc2Nc2ccc3nsnc3c2)cc1 | -3.24% [at 15.5 µM] | 
23 | Cc1cc2nc3c(=O)[nH]c(=O)nc-3n(CC(O)C(O)C(O)CO)c2cc1C (configuration not stated) | -14.3% | 
24 | COc1ccc(Cn2ccc3ccc(C(=O)NO)cc32)cc1 | -1.33% | 
25 | CCC(c1ccc(O)cc1)C(CC)c1ccc(O)cc1 (configuration not stated) | -12.6% | 
26 | Cc1cnc(CNC(=O)c2c(=O)c3ccc(N4CCCN(C)CC4)nc3n3c2sc2ccccc23)cn1 | -4.9% [at 8.44 µM] | 
27 | Cc1cc2c(cc1C1(c3ccc(C(=O)O)cn3)CC1)C(C)(C)CCC2(C)C | 0.232% | 
28 | O=[N+]([O-])c1ccc(Nc2ccccc2-c2ccccc2)c2nonc12 |  | 26.2 µM (active)
29 | Cc1cc(C(C)Nc2ccccc2)c2nc(N3CCOCC3)cc(=O)n2c1 (configuration not stated) | -27% | 
30 | CC(=O)Nc1cccc(-n2c(=O)n(C3CC3)c(=O)c3c(Nc4ccc(I)cc4F)n(C)c(=O)c(C)c32)c1 | -10.7% | 
31 | CC(NCCc1ccc(O)cc1)C(O)c1ccc(O)cc1 (configuration not stated) | 4.81% | 
32 | C#CCN(C)CC1=Cc2ccccc2Oc2ccccc21 | -12.3% | 
